Measurements taken from PubChem BioAssay AID588763 (NMMLSC, 2011).
Results with a measured potency or affinity are listed apart. Active and inactive are the calls of the source. No rule for the calls is given here.

The compounds below were run against Beta-2 adrenergic receptor (Homo sapiens) (UniProt P07550) (assay: beta2AR agonists driving receptor internalization, dose response, cell-based, FAP fluorogen, flow cytometry, cherry pick 1 (AID 588763)). Conditions: AM2.2-beta2AR cells, 90 min; series mostly up to 33 µM.
Beta-2 adrenergic receptor (Homo sapiens), sequence (P07550 whole entry, looked up): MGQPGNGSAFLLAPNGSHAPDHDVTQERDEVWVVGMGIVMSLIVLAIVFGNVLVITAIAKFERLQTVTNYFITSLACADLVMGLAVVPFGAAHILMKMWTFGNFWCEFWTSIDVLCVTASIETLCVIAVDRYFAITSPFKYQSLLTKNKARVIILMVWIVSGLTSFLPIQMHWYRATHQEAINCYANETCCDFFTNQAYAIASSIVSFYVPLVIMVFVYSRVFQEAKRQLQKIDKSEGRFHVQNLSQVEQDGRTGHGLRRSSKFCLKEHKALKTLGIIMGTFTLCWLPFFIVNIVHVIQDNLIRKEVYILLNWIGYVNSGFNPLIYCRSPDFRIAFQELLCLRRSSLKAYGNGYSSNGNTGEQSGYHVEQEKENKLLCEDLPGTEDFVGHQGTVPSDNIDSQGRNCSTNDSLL

outcome, inactive:
COc1ccccc1C(=O)Nc1ccc(S(=O)(=O)N2CCCCC2c2cccnc2)cc1 (stereo not drawn), COc1ccc(-c2nc(NC(=O)c3cc(C(C)(C)C)nn3C)sc2C)cc1, COc1ccc(OC)c(S(=O)(=O)N(C)CC(=O)N2CCN(c3ccccc3)CC2)c1, CCOc1ccc(NC(=O)COc2ccc(S(=O)(=O)N3CCOCC3)cc2)cc1, CN(CC(=O)N1CCN(c2ccc(F)cc2)CC1)S(=O)(=O)c1ccc(F)cc1, COc1ccc(NC(=O)c2cccc(N3C(=O)c4cccc([N+](=O)[O-])c4C3=O)c2)cc1, Cc1cc(S(=O)(=O)N2CCOCC2)ccc1OCC(=O)Nc1ccccc1C(F)(F)F, CCN(CC)CCNc1ncnc2c1sc1nc(N3CCCC3)c3c(c12)CC(C)(C)OC3, COc1ccccc1N1CCN(C(=O)CN(C)S(=O)(=O)c2ccc(C)cc2)CC1, CC(C)NCC(O)c1cc(O)cc(O)c1 (stereo not drawn), CCCC(=O)N1CCN(c2ccc(NC(=O)c3ccc([N+](=O)[O-])o3)cc2Cl)CC1, N=c1n(CC(=O)c2ccc([N+](=O)[O-])cc2)c2ccccc2n1Cc1ccccc1, COc1cccc(CN2CCC(Oc3ccc(C(=O)N4CCCCC4)cc3)CC2)c1, Cc1cccc(-c2nnc(SCc3nc4ccccc4[nH]3)n2Cc2ccco2)c1, Cc1ccc(OCc2cc(C(=O)NC3CCc4ccccc43)no2)cn1 (stereo not drawn), COC(=O)[C@@H](NC(=O)c1cc(COc2cncc(Cl)c2)on1)c1ccccc1, CN(C)c1ccc(-c2nnn(CC(=O)Nc3ccccc3N3CCOCC3)n2)cc1, COC(=O)c1ccccc1NC(=O)Cn1nnc(-c2ccc(OC)cc2)n1, Cc1ccc(OCC(O)Cn2c(=N)n(Cc3ccccc3)c3ccccc32)cc1 (stereo not drawn), Cc1cc(S(=O)(=O)N2CCCCC2)ccc1OCC(=O)Nc1ccccc1, COC(=O)c1ccc(CNC(=O)c2cc(COc3cncc(Cl)c3)on2)cc1, COc1cccc(OC)c1C(=O)Nc1ccc(NC(=O)c2ccco2)cc1, O=C(Nc1ccc(NC(=O)c2ccccc2F)cc1)c1cccs1, CCOC(=O)c1ccc(NC(=O)Cn2nnc(-c3ccccc3C)n2)cc1, CCOc1ccccc1CNC(=O)C1CCN(c2nnc(C)c3c(C)n(-c4ccc(C)cc4)nc23)CC1, CC(=O)c1ccc(NC(=O)c2ccc3c(Cl)c4c(nc3c2)CCCC4)cc1, Cc1ccc(C(=O)c2cc([N+](=O)[O-])ccc2N2CCCCC2)c(C)c1, COc1cc(CNCCc2ccc(S(N)(=O)=O)cc2)ccc1OCc1ccc(Cl)cc1, COc1ccc(OC)c(C(=O)NC(CC(N)=O)c2ccc(N3CCN(c4ccccn4)CC3)c([N+](=O)[O-])c2)c1 (stereo not drawn), CCc1ccc(CN(C)C(=O)c2cc(COc3cncc(Cl)c3)on2)cc1, O=C(Nc1ccc(-c2cccc(F)c2)cc1)C1CCCN(Cc2ccccn2)C1 (stereo not drawn), COc1ccc(C(=O)Nc2nc3cc4c(cc3s2)OCCO4)c(OC)c1, CCOc1cc(/C=C2\CN(C)C/C(=C\c3ccc(O)c(OCC)c3)C2=O)ccc1O
